CHO-K1 Ca antag: counter-screen for M1 antagonists: effect in parental CHO-K1 cells. ATP-induced calcium, Fluo-8 fluorescence. inhibition, % at 3 µM. actives 0.6% (n = 360,000). AID 602250;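 active means inhibition above a per-plate cutoff, the plate's mean sample inhibition plus 3 SD, cut at about 24% in these data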;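 further: 0% = DMSO plus EC80 ATP and 100% = DMSO alone without ATP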
M1 PAM parental: counter-screen for M1 PAMs: effect in parental CHO-K1 cells; ATP EC20, Fluo-8 calcium fluorescence; 0% at ATP EC20, 100% at ATP max; activation, % at 3 µM; actives 0.02% (n = 360,000); AID 602247;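 active means activation above the run cutoff, the mean activation of all test compounds plus 3 SD, cut at about 40% in these data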;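 further: peak over basal fluorescence ratio in a 140 s read after ATP addition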
CHO-K1 Ca ag: nonselective activator or artifact in parental CHO-K1 cells | actives 0.48% (n = 360,000) | activation, % at 3 µM | Fluo-8 calcium fluorescence; scaled to maximal ATP response, vehicle zero; in the data active means activation above about 15%;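 further: untransfected CHO-K1 host cells lacking M1 receptor as counterscreen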
CHRM1 PAM: human CHRM1 positive allosteric modulation | CHO-K1 hM1, Fluo-8 calcium fluorescence, ACh EC20; 0% = ACh EC20, 100% = maximal ACh | AID 588819 | actives 0.088% (n = 360,000) | P11229 | activation, % at 3 µM; in the data active means activation above about 19%, passing the limit was not always enough
Target sequence (P11229 whole entry, looked up): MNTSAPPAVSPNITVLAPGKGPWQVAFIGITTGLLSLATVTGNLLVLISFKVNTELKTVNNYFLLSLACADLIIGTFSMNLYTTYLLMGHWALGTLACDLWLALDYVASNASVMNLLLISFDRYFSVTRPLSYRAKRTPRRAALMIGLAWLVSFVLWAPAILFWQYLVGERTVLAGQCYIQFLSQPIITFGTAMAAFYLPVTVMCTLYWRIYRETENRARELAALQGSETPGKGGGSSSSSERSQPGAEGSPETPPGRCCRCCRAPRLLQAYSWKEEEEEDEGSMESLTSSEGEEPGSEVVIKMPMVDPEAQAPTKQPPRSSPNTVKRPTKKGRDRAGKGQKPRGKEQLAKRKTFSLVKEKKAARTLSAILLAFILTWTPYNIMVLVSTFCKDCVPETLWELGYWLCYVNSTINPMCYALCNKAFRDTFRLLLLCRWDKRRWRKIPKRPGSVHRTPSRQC
M1 antag: antagonists of human M1 muscarinic receptor. AID 588852. CHO-K1 hM1, Fluo-8 calcium fluorescence, ACh EC80 antagonist. inhibition, % at 3 µM. actives 1.3% (n = 360,000);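 active means percent inhibition above its own plate's cutoff, namely the mean of that plate's compound wells plus 3 SD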;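 further: peak over basal fluorescence ratio during 140 s after agonist addition; 0% = ACh EC80 plus DMSO and 100% = DMSO alone without agonist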
CHRM1 agonist: activates human CHRM1 receptor. CHO-K1 hM1, Fluo-8 calcium fluorescence, agonist mode; 0% DMSO, 100% acetylcholine EC100. activation, % at 3 µM. actives 0.33% (n = 360,000);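 active means activation above the run's mean compound activation plus 3 SD, cut at about 16% in these data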;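 further: peak over basal fluorescence ratio within a 140 s kinetic read after compound addition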
* = called active by the depositor; x = no result given. Shown are actives, neighbours in structure and some others; about 2.4% of the full set was active somewhere.

SMILES | CHO-K1 Ca antag | M1 PAM parental | CHO-K1 Ca ag | CHRM1 PAM | M1 antag | CHRM1 agonist
NNC(=O)CS(=O)(=O)CS(=O)(=O)CC(=O)NN | 72* | -20 | -1 | 2 | -2 | -1
COc1cc(C2NC(=S)NC(c3ccccc3)=C2C(C)=O)cc(Cl)c1OCC(=O)O (configuration not stated) | -10 | 29 | 2 | 5 | -3 | -4
CCN(CC)C(=O)[C@H]1C[C@H](CC(=O)NCCCN(C)C)C(=O)N2CCc3c([nH]c4cc(CCC(=O)N(C)C)ccc34)[C@]12C | -8 | 11 | 0 | 3 | -4 | -6
O=C(Nc1ccccc1)Nc1nc(-c2ccccc2)cs1 | 23 | -7 | 9 | -11 | 23 | 10
O=C1OCCN1C(=O)[C@H]1[C@H](c2ccc(Cl)cc2)C(c2ccc(F)cc2)=NN1c1ccccc1 | -15 | 16 | 1 | -10 | 15 | -3
CCCOc1cc(N(CC)CC)ccc1/C=C(/C#N)c1nc2ccc(C)cc2[nH]1 | 35* | -4 | 17* | -12 | 39* | 11
CCC1(c2ccc(F)cc2)NC(=O)N(CC(=O)N2CCc3ccccc32)C1=O (configuration not stated) | 17 | -16 | 6 | -7 | 9 | 24*
Fc1ccc(-c2nnc3ccc(N4CCCC4)nn23)cc1 | 7 | 13 | 1 | -30 | 102* | -5
O=C(Cn1cnc2ccccc21)Nc1ccc(C(=O)O)cc1 | -18 | 12 | 0 | 7 | -10 | 0
O=C(OCCOc1ccc(Cl)cc1)c1cc(S(=O)(=O)N2CCCCC2)ccc1N1CCOCC1 | 0 | 11 | 4 | -4 | 20 | -5
C=CCN(c1ccccc1)S(=O)(=O)c1cccc(C(=O)NCC(c2ccccc2OC)N2CCCC2)c1 (configuration not stated) | -14 | -10 | -1 | -24 | 50* | -8
O=C(c1cc(-c2cccs2)nc2ccccc12)N1CCN(c2ccccc2O)CC1 | 10 | 7 | 14 | -7 | 32* | -1
CCCCN1CC(N2CCN(C(=O)c3ccco3)CC2)CS1(=O)=O (configuration not stated) | 10 | 0 | 0 | 6 | -5 | -6
CCCC(O)(CCN1CCOCC1)c1ccc(Cl)cc1 (configuration not stated) | -5 | 19 | 1 | -23 | 45* | -6
CC1Nc2ncnc(N3CCN(c4ccccc4)CC3)c2N(Cc2ccc(Br)cc2)C1=O (configuration not stated) | -9 | -1 | 0 | -11 | 7 | -5
CCOc1ccc(-c2cc(C(=O)N/N=C/c3cccnc3)c3ccccc3n2)cc1 | 13 | -1 | 24* | -4 | -5 | 7
CCN(CC)CCNC(=O)c1ccc(NC(=O)c2cccc(S(=O)(=O)N3CCCCCC3)c2)cc1 | -9 | 10 | 0 | -30 | 101* | -8
CCc1ccc(NC(=O)NCCN2CCN(c3ccc(OC)cc3)CC2)cc1 | 1 | 12 | 15* | -3 | 7 | -4
O=C1c2cccc3c(N4CCCCC4)ccc(c23)C(=O)N1c1ccc(O)cc1 | 8 | 8 | 15 | -9 | 18 | 9
COc1ccc(CCNc2ncnc3sc(C)cc23)cc1OC | 32* | -12 | 14 | -15 | 41* | 3
O=C(c1cc(C2CC2)nn1-c1ccccc1)N1CCN(S(=O)(=O)c2ccc(F)cc2)CC1 | -11 | 16 | 1 | -21 | 10 | -8
Nn1c(SCC(=O)Nc2ccc3c(c2)OCO3)nncc1=O | -6 | 0 | 0 | 1 | 6 | -4
O=C(C[C@H]1C[C@H](C(=O)N2CCCCC2)[C@@]2(CCc3ccccc3)c3[nH]c4ccc(Cl)cc4c3CCN2C1=O)NCCC1=CCCCC1 | 26* | -11 | 0 | -11 | 21 | -1
CN1C(=O)c2cccc(NCCCN3C(=O)c4ccccc4C3=O)c2C1=O | -14 | -2 | 1 | 8 | -10 | -6
O=C(Nc1ccc(Cc2ccncc2)cc1)C1CCC(N2C(=O)C3C4C=CC(C4)C3C2=O)CC1 (configuration not stated) | 2 | -1 | 18* | -11 | -10 | 6
SMILES | CHO-K1 Ca antag | M1 PAM parental | CHO-K1 Ca ag | CHRM1 PAM | M1 antag | CHRM1 agonist
Cc1cccc(NC(=O)C2CCN(S(=O)(=O)c3c(C)noc3/C=C/c3ccco3)CC2)n1 | -5 | 15 | 4 | -3 | 5 | -3
CC1CCN(CCOc2cccc(Br)c2)CC1 | -6 | 24 | 2 | -5 | 9 | -9
CCN1CCN(c2ccc(NC(=O)CCc3c(C)nc4c(-c5ccccc5)c(C)nn4c3C)cc2)CC1 | 4 | 0 | 2 | -24 | 37* | -11
O=C1NC(=S)S/C1=C\c1cc(Cl)cc(Cl)c1O | 14 | 0 | 37* | -13 | 36* | 40*
COc1ccc(C(=O)Nc2cccc(C)c2)cc1S(=O)(=O)N1CCOCC1 | -17 | 8 | 2 | 4 | -3 | -5
CC(=O)c1c(COC(=O)c2ccco2)nc2ccccc2[n+]1[O-] | -13 | 16 | 4 | 5 | -20 | -1
O=C(c1ccc([N+](=O)[O-])o1)N(Cc1nnc(-c2ccccc2Cl)o1)C1CC1 | 14 | -11 | 0 | -10 | 27* | -9
COc1ccc(NC2CCCN(C(=O)CCCn3cncn3)C2)cc1 (configuration not stated) | 11 | 4 | 18* | 2 | 2 | -1
CCOC(=O)c1ccc(Oc2nc(NC)nc(SC)n2)cc1 | -13 | 11 | 0 | 15 | -16 | 1
O=C(CSc1n[nH]c(=O)n1C1CC1)c1ccc(F)cc1 | 5 | 2 | 1 | 10 | -14 | -2
CC1(C(=O)Nc2ccc3c(c2)OCO3)CCN1Cc1cccc2c1OCO2 (configuration not stated) | -21 | 58* | 3 | -6 | -8 | 1
CC(C)C(O)(C#CCN1CCCC1)c1ccccc1 (configuration not stated) | -10 | 19 | 2 | -22 | 92* | -5
CN1C(=O)C(C)(C)c2cc(S(=O)(=O)N3CCN(c4ccc(F)cc4)CC3)ccc21 | -4 | -4 | 1 | 0 | 4 | -2
Cc1ccc(NC(=O)/C(=C\c2ccc([N+](=O)[O-])cc2)NC(=O)c2ccccc2)cc1 | 0 | 6 | 0 | 2 | 0 | -3
CCOc1ccc2[nH]c(=O)c(C(c3nnnn3C3CCCCC3)N3CCN(C)CC3)cc2c1 (configuration not stated) | 6 | -5 | 0 | -3 | 15 | -5
Cc1ccccc1-c1nnc(SCC(=O)NC2CCS(=O)(=O)C2)n1C (configuration not stated) | -5 | 1 | 0 | 15 | -7 | -2
CN(CC(O)COC(c1ccccc1)c1ccccc1)C1CCCCC1 (configuration not stated) | -11 | 15 | 2 | -32 | 30* | -12
COc1cccc(N2C(=O)C(c3ccccc3)=C(c3nc4ccccc4s3)C2NC(C)=O)c1 (configuration not stated) | -1 | 22 | 1 | 10 | -14 | -5
Cc1cccc2c1N(CCOc1ccccc1Cl)C(=O)C2=O | -3 | 18 | 1 | -1 | -16 | 24*

High-throughput results deposited in PubChem by The Scripps Research Institute Molecular Screening Center.
